This is part of a sample that, as a whole, favours compounds with a hit. Of some 83,000 tested, about 20% had one in any assay.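 Each cell line was grown in a 96-well plate and treated with one concentration of compound for 48 hours. Values below 10 were considered active.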 Unmarked numbers belong to inactive results. Active and inactive are the calls of the source.

The test system of this assay is SK-MEL-2 melanoma. Nature of the assay: NCI-60 one-dose screen, 48 h (100 = growth as untreated, 0 = no growth, -100 = all killed). Particulars: 10 µM unless noted.
In the case of `COCCCNc1nc(NC(=O)c2cc(Br)cc(C(F)(F)F)c2)cc(-c2cccnc2)n1`, the growth was 80.6%.
The value for `O=C(NCCCNC(=O)OCc1ccc2cccc(O)c2n1)OCc1ccc2cccc(O)c2n1` was 71.3%; that for `COc1cccc(-c2[nH]c(=S)ncc2C(=O)c2ccccc2)c1` was 99.9%.
Consider `CCN(CCO)CCC(=O)c1ccc([N+](=O)[O-])cc1`, for which the growth is 107%.
The value for `Cc1ccc(N)c(O)c1` was 100%.
The value for `CC(C)C1=NOC(=O)C1=Cc1cn(-c2ccccc2)nc1-c1ccc(Br)cc1` was 87%.
With `Cc1cc[n+](CCCCCCCCCC[n+]2ccc(C)cc2)cc1` the figure was 98.4%; with `C[C@@H](NC(=O)[C@@H](CC(=O)N1CCC(N2CCCCC2)CC1)N1C(=O)[C@@H](N2C(=O)OC[C@@H]2c2ccccc2)[C@H]1/C=C/c1cccc(Cl)c1)c1ccccc1`, 96.8%; with `C/C=C/C1OC23CCCCC2C(C#N)(C(=N)O3)C1(C#N)C#N` (stereo not given), 107%.
Turning to `CCCOc1ccc(-c2nc(-c3ccc(N)cc3)cs2)cc1`, the growth is 107%.
With `Cc1ccccc1OC(=O)c1cccc(Cl)c1` the figure was 103%.
Regarding `CC(C)c1ccc(C(=O)Nc2nc3ccc(O)cc3s2)cc1`, the growth was 78%.
With `COc1cc(-c2nc(SCCC(C)C)nc(Nc3ccc(S(N)(=O)=O)cc3)c2C#N)cc(OC)c1OC`, the growth was 51.4%.
With `O=C(CSc1nc2ccc([N+](=O)[O-])cc2[nH]1)Nc1cccc(Cl)c1` the figure was 7.44% (active); with `COc1ccc2nc3cc(Cl)ccc3c(Nc3ccc(O)cc3)c2c1`, 110%.

For the origin of these results see PubChem BioAssay (NCI).
